Assay outcomes as filed in PubChem.
Only some compounds are listed: those with a hit (about 2.9% of all), similar ones and a draw of the others.
D3 ag: qHTS of D3 Dopamine Receptor Agonist: qHTS; max activation, %; 410,000 compounds, 0.58% hits; D(3) dopamine receptor (Homo sapiens), P35462; D3R DiscoveRx beta-arrestin cells, luminescence, 90 min; in the data active = max activation above about 30%; also: 0% is about no effect
Target sequence (P35462 whole entry, looked up): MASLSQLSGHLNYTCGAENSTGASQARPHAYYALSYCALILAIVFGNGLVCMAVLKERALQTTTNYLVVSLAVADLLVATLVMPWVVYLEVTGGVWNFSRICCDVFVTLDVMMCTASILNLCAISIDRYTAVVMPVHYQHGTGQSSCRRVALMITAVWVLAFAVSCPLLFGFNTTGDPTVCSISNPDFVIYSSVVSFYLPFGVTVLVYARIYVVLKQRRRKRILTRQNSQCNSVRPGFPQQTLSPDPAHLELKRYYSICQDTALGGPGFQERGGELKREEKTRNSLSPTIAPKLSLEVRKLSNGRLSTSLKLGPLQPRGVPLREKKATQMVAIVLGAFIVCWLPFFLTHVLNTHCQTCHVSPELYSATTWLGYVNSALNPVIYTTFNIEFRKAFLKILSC
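Cells at 1500/well, incubated overnight, then treated with pinned compounds (dopamine as control) for 90 min at 37 degrees C. DiscoveRx reagent added for 30 - 60 minutes at room temperature; luminescence read.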
DRD3 antagonist: qHTS of D3 Dopamine Receptor Antagonist: qHTS. D3R cells, DiscoveRx beta-arrestin luminescence, antagonist mode; stronger effect = lower value. max response, negative = inhibition, %. 360,000 compounds, 2.5% hits; in the data active = max response below about -50%; inconclusive = no clear call, values can overlap the other calls; also: % is scaled to controls: 0 for no effect and ±100 for the full control effect
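Cells plated overnight at 1500 cells/well, then exposed to library compounds with dopamine controls for 90 minutes at 37 degrees C. DiscoveRx reagent added for 30–60 minutes at room temperature; luminescence read, quantitative HTS format.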
TSHR antag: Antagonists of the Thyroid Stimulating Hormone Receptor: HTS campaign; Thyrotropin receptor (Homo sapiens), P16473; TSHR-expressing cells, TSH-stimulated cAMP HTRF, 2 h; stronger effect = lower value; activity change, negative = inhibition, % at 11.5 µM; 330,000 compounds, 0.2% hits;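 active = activity change below a set negative limit, meaning inhibition stronger than a set level, cut at about -70% in these data; inconclusive = activity change between two set negative limits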; also: % is scaled to controls: 0 for no effect and ±100 for the full control effect
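Antagonism was scored as loss of TSH-driven cAMP in TSHR cells, stimulated with 4nM TSH (EC80) for 2 hours at 37 deg C and detected by homogeneous HTRF competition immunoassay.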
B2AR arrestin: qHTS assay of beta-arrestin-biased ligands of beta2-adrenergic receptor. Potency, µM (titrated, usually from 46.1 µM), without a hit: at the highest dose activation, actives largely listed as activators. beta-arrestin recruitment to beta2AR, cell-based reporter. 330,000 compounds, 0.02% hits. AID 492947, 2010; active = well fitted activation curve with a large enough effect; inconclusive = small, poorly fitted or top-dose-only effect;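 also: potency is read from the fitted curve at half-maximal effect; 0% = DMSO controls and full agonism = EC100 isoproterenol or metaproterenol; nearly all actives have a fitted effect of over 65% in size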
Numbers without * were called inactive.

For CC1=C(C(=O)N2CCCCCC2)CC(CC(=O)NCc2cccc3ccccc23)C(=O)N1CCC1=CCCCC1 (centres undefined) the results were D3 ag -10.7 and DRD3 antagonist -28.5.
Screening CSCCC(NC(=O)c1ccc(Cl)cc1Cl)C(=O)NCc1ccncc1 (centres undefined) returned D3 ag -3.7, DRD3 antagonist -12.0, TSHR antag 4.8 and B2AR arrestin 0.4%.
C[C@@H]1CN([C@H](C)CO)C(=O)c2cc(NC(=O)Nc3cccc4ccccc34)ccc2O[C@H]1CN(C)Cc1ccc(C(F)(F)F)cc1 was read as D3 ag 10.1, DRD3 antagonist -4.0, TSHR antag 8.4 and B2AR arrestin -0.1%.
`COc1ccc(CN(C)CC(=O)Nc2sc3c(c2C#N)CCC3)cc1OC` gave D3 ag 37.1*, DRD3 antagonist 23.7, TSHR antag -4.2 and B2AR arrestin 2.9%.
Screening CC(=O)c1ccc(OC2(C)CCN(CCOc3ccc(C)cc3)C2)cc1 (centres undefined) returned D3 ag 48.2* and DRD3 antagonist -17.9.
`COc1ccc(-c2onc(C)c2C)cc1S(=O)(=O)NCc1ccco1` gave D3 ag -3.8.
COc1ccc(OC)c(N2C(=O)CC(Cc3cc(C)cc(C)c3)C2=O)c1 (centres undefined) was read as D3 ag -12.4, DRD3 antagonist -191.7*, TSHR antag 28.9 and B2AR arrestin 0.2%.
For CN(C)c1ccc(-c2csc(C(O)(c3ccccc3)C(F)(F)F)n2)cc1 (centres undefined) the results were D3 ag -12.2 and DRD3 antagonist -94.2*.
`CCN1CCN(C(=O)c2cnn3c(C(F)F)cc(-c4ccc(C)cc4)nc23)CC1` gave D3 ag 4.1, DRD3 antagonist -56.1*, TSHR antag 12.8 and B2AR arrestin 0.4%.
COc1ccc(CCCNC(=O)C2(C)Cc3c(-c4ccc(NC(C)=O)cc4)ccnc3O2)cc1 (centres undefined) was read as D3 ag -18.6 and DRD3 antagonist -62.3*.
For CC(C)CCn1c(-c2nonc2N)nc2ccccc21 the results were D3 ag 1.0, DRD3 antagonist -51.2*, TSHR antag 10.3 and B2AR arrestin -0.6%.
`COc1ccc(OC)c2[nH]c(=O)c(CCNC(=O)c3ccc(S(=O)(=O)N4CCCCC4)cc3)cc12` gave D3 ag 2.7, DRD3 antagonist 9.5, TSHR antag -6.5 and B2AR arrestin 4.6%.
COc1ccc(NS(=O)(=O)c2cccc(C(=O)NCC(c3ccco3)N3CCCCC3)c2)cc1 (centres undefined) was read as D3 ag -15.6, DRD3 antagonist -26.4, TSHR antag -5.5 and B2AR arrestin -0.9%.
For Cc1c(C(=O)NC2CC2)oc2ccccc12 the results were D3 ag -1.5, DRD3 antagonist -1.8, TSHR antag -4.1 and B2AR arrestin -0.1%.
`COC(=O)c1ccc(NC(=O)c2cc(=O)c3ccc(C)cc3o2)cc1` gave D3 ag -4.7.
CCN(C(=O)CN1C(=O)COc2ccc(S(=O)(=O)N3CCOCC3)cc21)c1cccc(C)c1 was read as D3 ag -0.3.
For CCCn1c(SCc2nc(-c3ccccc3OCC)no2)nnc1-c1ccc(Cl)cc1 the results were D3 ag 7.3.
CCOc1ccc(NC(=O)CNC(=O)c2nn(-c3ccc(OC)c(OC)c3)c(=O)c3ccccc23)cc1 was read as D3 ag 37.4*, DRD3 antagonist 85.8, TSHR antag 2.1 and B2AR arrestin 0.1%.
Screening O=C1OC(c2ccccc2)=C/C1=C/N1CCOCC1 returned D3 ag -7.3, DRD3 antagonist -54.7*, TSHR antag -3.3 and B2AR arrestin 0.0%.
`COc1cccc(/C=C2/CCC(CN(C)C)C2=O)c1` (centres undefined) gave D3 ag -22.6 and DRD3 antagonist -69.1*.
`COc1ccccc1Nc1nn2c(=O)c3ccc(C(=O)NCCC4=CCCCC4)cc3nc2s1` gave D3 ag -4.7.
For CCOc1ccc(/C=C/C(=O)N(CC)CC(=O)Nc2ccc3c(c2)OCCO3)cc1OCC the results were D3 ag -18.1, DRD3 antagonist -56.6*, TSHR antag 15.1 and B2AR arrestin -0.5%.
Screening CCOc1ccccc1-n1ccnc(NCc2ccc(F)cc2)c1=O returned D3 ag 5.2.
COC(=O)c1ccc(/C=N/NS(=O)(=O)c2cc(C)ccc2C)cc1 was read as D3 ag -49.1, DRD3 antagonist -81.5*, TSHR antag 8.8 and B2AR arrestin -0.2%.
Cc1ccc(C)c(C(=O)NCCN(C)C)c1 was read as D3 ag -2.4, DRD3 antagonist 11.1, TSHR antag 4.1 and B2AR arrestin -0.2%.
Screening CCCCNCCOCCOc1ccc(C)cc1Br returned D3 ag -15.5, DRD3 antagonist -80.6*, TSHR antag -1.2 and B2AR arrestin 0.0%.
CCOc1ccc(NC(=O)c2oc3ccccc3c2NC(=O)C(C)(C)C)cc1 was read as D3 ag 7.5.
Screening COc1cc(NC(=O)c2sc3nc(C)nc(N4CCOCC4)c3c2C)cc(OC)c1OC returned D3 ag 34.3*, DRD3 antagonist 42.7, TSHR antag 1.1 and B2AR arrestin 2.6%.
Screening Cc1ccc(SC(C)C(=O)NCc2ccncc2)cc1 (centres undefined) returned D3 ag -7.2, DRD3 antagonist -59.1*, TSHR antag 12.1 and B2AR arrestin 0.2%.
`Cc1ccc(S(=O)(=O)/N=C2\C=C(NS(=O)(=O)c3ccccc3)C(=O)c3ccccc32)cc1` gave D3 ag -6.4 and DRD3 antagonist -27.6.
For CCN(c1ccccc1)S(=O)(=O)c1ccc(C(=O)NCC(=O)Nc2ccc(F)c(F)c2F)cc1 the results were D3 ag -8.9, DRD3 antagonist -96.9* and B2AR arrestin 0.3%.
For Cc1cccc(C(=O)NNC(=O)c2c(O)c3ccccc3n(C)c2=O)c1 the results were D3 ag 30.5*, DRD3 antagonist 57.8, TSHR antag -17.8 and B2AR arrestin 8.4%.
Screening COc1ccnc(CN(C)C(=O)C2CCC(=O)N(Cc3cccc(C(F)(F)F)c3)C2)c1 (centres undefined) returned D3 ag -0.1, DRD3 antagonist 17.7, TSHR antag -16.1 and B2AR arrestin -0.2%.
CCN(CC)c1nc(N)c2c(N)n(-c3ccccc3C)c(=S)c(C#N)c2c1C#N was read as D3 ag 1.5, DRD3 antagonist -82.3*, TSHR antag 14.8 and B2AR arrestin 0.0%.
`Cc1ccc2nc(N(CCN(C)C)C(=O)c3ccc4ccccc4c3)sc2c1` gave D3 ag -13.2, DRD3 antagonist -8.8, TSHR antag 2.3 and B2AR arrestin -0.2%.
For CC(C)(C)OC(=O)C[C@@H]1C/C=C\C[C@H](CC(=O)N(CCO)Cc2ccccc2)C(=O)NC[C@@H](c2ccccc2)OC1=O the results were D3 ag -42.1, DRD3 antagonist -95.5*, TSHR antag 10.8 and B2AR arrestin 0.5%.
CCOc1ccc(C(=O)NCC(=O)Nc2ccncc2)cc1OCC was read as D3 ag -10.5, DRD3 antagonist 3.2, TSHR antag 1.0 and B2AR arrestin 0.1%.
